Measurements published in PubChem BioAssay (NCI).
Compounds without any hit were thinned out: in the full panel of roughly 83,000, 20% have a hit.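 The endpoint reported here, percent growth, reads 100 for growth as untreated, 0 for no net growth and -100 for all cells dead.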 Unmarked numbers belong to inactive results. Active and inactive are the calls of the source. How the source made its calls: active means growth percent below 10; inactive means the rest.

tested on: DU-145 prostate; test: NCI-60 one-dose screen, 48 h (100 = growth as untreated, 0 = no growth, -100 = all killed); settings: 10 µM unless noted

Q: Which growth does the source give for `CCCC[C@H](NC(=O)[C@H]1CCCN1C)C(=O)N(C)[C@H](C[C@@H](OC(C)=O)c1nc(C(=O)N[C@@H](Cc2ccccc2)C[C@H](C)C(=O)OCC)cs1)C(C)C` here?
A: The growth was 12.8%.

Q: `COc1ccc2c(c1)c(-c1nc(-c3c[nH]c4ncccc34)cs1)cn2CCCCN1CCCCC1` was tested. Which growth did it give?
A: Its growth is -14.6% (active).

Q: How did the growth turn out when `COC(=O)[C@H](Cc1ccccc1)NC(=O)c1csc([C@@H](C[C@H](C(C)C)N(C)C(=O)[C@@H](NC(=O)[C@H]2CCCN2C)C2CC2)OC(C)=O)n1` was run?
A: Its growth is 7.69% (active).

Q: Which growth does the source give for `C[C@]12CC[C@H]3[C@@H](CC[C@]4(O)C[C@@H](O[C@@H]5O[C@H](CO)[C@@H](O[C@@H]6OC[C@@H](O)[C@H](O)[C@H]6O)[C@H](O)[C@H]5O)CC[C@]34C=O)[C@@]1(O)CC[C@@H]2C1=CC(=O)OC1` here?
A: The growth was -62.4% (active).

Q: Which growth does the source give for `c1cc2c(c3c1CCNC3)OCO2` here?
A: Its growth is 120%.

Q: With `Fc1ccc2c(c1)c(-c1nc(-c3c[nH]c4ncccc34)cs1)cn2CCCCN1CCCCC1` as the compound, how does the growth read?
A: The growth was -93.1% (active).

Q: `O=C(Nc1ccncc1F)c1cn(CC2CC2)c2ccccc12` was tested. Which growth did it give?
A: The growth was 114%.

Q: How did the growth turn out when `COP(=S)(N1CC1)N1CC1` was run?
A: Its growth is 123%.

Q: For `C/C=C(\C)C(=O)O[C@@H]1C(O)[C@H]2OC(COC(=O)CCC(=O)CCCCCC[C@H](CCCCC)O[C@@H]3OC(C)[C@H](OC(C)=O)C(O)[C@H]3O2)[C@H]1OC(=O)/C=C/c1ccccc1` (some centres undefined), which growth is on record?
A: Its growth is 22.5%.

Q: For `CCc1ccccc1[C@@H]1C[C@]2(C)CCO[C@@H]2OO1`, which growth is on record?
A: Its growth is 105%.

Q: How did the growth turn out when `CC(=O)O[C@H](C[C@H](C(C)C)N(C)C(=O)[C@@H](NC(=O)[C@H]1CCCCN1C)C(C)(C)C)c1nc(C(=O)N[C@@H](Cc2ccccc2)C[C@H](C)C(=O)O)cs1` was run?
A: Its growth is 0.642% (active).

Q: `COc1ccc(C(=O)c2cc(OC)c(OC)c(OC)c2)cc1OC(C)=O` was tested. Which growth did it give?
A: The growth was 4.78% (active).

Q: How did the growth turn out when `COc1ccc(N(CC(=O)NCCC[Te]c2ccccc2)C(=O)CNC(=O)OC(C)(C)C)cc1` was run?
A: The growth was 48.9%.

Q: How did the growth turn out when `COC(=O)[C@@H](C)C[C@H](Cc1ccccc1)NC(=O)c1csc([C@@H](C[C@H](C(C)C)N(C)C(=O)[C@@H](NC(=O)[C@H]2CCCCN2C)C(C)C)OC(C)=O)n1` was run?
A: The growth was 10.3%.

Q: For `CC[C@H](C)[C@@H]1OC(=O)C(C)(C)[C@H](O)[C@H](Cc2ccccc2)OC(=O)[C@H](C(C)C)OC(=O)[C@@H](NC(=O)c2cccc(NC=O)c2O)[C@@H](C)OC1=O`, which growth is on record?
A: The growth was 62.7%.

Q: With `NC(=O)CNc1ccc([As]=[As]c2ccc(NCC(N)=O)cc2)cc1` (centres undefined) as the compound, how does the growth read?
A: Its growth is 60.3%.

Q: `Fc1ccc2c(c1)c(-c1nc(-c3c[nH]c4ncccc34)cs1)cn2CCN1CCOCC1` was tested. Which growth did it give?
A: Its growth is 77%.

Q: Which growth does the source give for `O=[N+]([O-])CC(c1ccccc1Cl)c1c(-c2ccccc2)[nH]c2ccccc12` (centres undefined) here?
A: Its growth is 43.7%.

Q: How did the growth turn out when `CCn1c2ccccc2c2cc(C(=O)c3cccc4c3CCCN4)ccc21` was run?
A: The growth was 102%.

Q: For `COc1ccc(/C(C)=C(\c2ccc(OCCN3CCOCC3)cc2)c2ccc(OC(=O)Cc3ccccc3)cc2)cc1`, which growth is on record?
A: Its growth is 102%.

Q: How did the growth turn out when `Cc1cc(N(CCCl)CCCl)ccc1C=Nc1ccc(-c2csc(Cc3ccccc3)n2)cc1` was run?
A: The growth was 57.1%.

Q: How did the growth turn out when `Cc1ccc2c(C(C[N+](=O)[O-])c3cccs3)c(-c3ccccc3)[nH]c2c1` (centres undefined) was run?
A: The growth was 28.1%.

Q: With `O=C(CC1(O)C(=O)N(Cc2ccccc2)c2ccc(Cl)cc21)c1ccc(C(=O)NCC2CCC3(CC2)OOC2(CCCCC2)OO3)cc1` (centres undefined) as the compound, how does the growth read?
A: The growth was -97.6% (active).

Q: For `CCOC(=O)CCC(NC(=O)C(Cc1ccc(N(CCCl)CCCl)cc1)NC=O)C(=O)OCC` (centres undefined), which growth is on record?
A: The growth was 36.3%.

Q: `COC(=O)[C@@H](C)C[C@H](Cc1ccccc1)NC(=O)c1csc([C@@H](C[C@H](C(C)C)N(C)C(=O)[C@@H](NC(=O)C23CC(NC(C)=O)(C2)C3)C2CC2)OC(C)=O)n1` was tested. Which growth did it give?
A: The growth was 61.6%.

Q: How did the growth turn out when `COC(=O)[C@]12CCC(C)(C)C[C@H]1[C@H]1C(=O)C[C@@H]3[C@@]4(C)C[C@@]5(CC(C)(C)[C@@H]4CC[C@@]3(C)[C@]1(C)CC2)OO[C@@](C)(C(F)(F)F)O5` was run?
A: Its growth is 107%.

Q: With `CNC(=O)Oc1ccc(N(C)C)cc1C(C)C` as the compound, how does the growth read?
A: The growth was 101%.

Q: With `COc1ccc(/C=C\c2cc(OC)c(OC)c(OC)c2)cc1OCC(=O)Nc1nc2ccc(C(F)(F)F)cc2s1` as the compound, how does the growth read?
A: The growth was 0.679% (active).

Q: How did the growth turn out when `O=C(CC1(O)C(=O)N(Cc2ccccc2)c2ccc(F)cc21)c1ccc(C(=O)NCC2CCC3(CC2)OOC2(CCCCC2)OO3)cc1` (centres undefined) was run?
A: The growth was -94.3% (active).
